Assay results as given in PubChem BioAssay (NCI).
About 79,000 compounds went through this panel and 15% of them were active in at least one assay; those are over-represented in the sample as a whole. Values without a mark were called inactive. Calls of active or inactive are those of the source. No stated cut-off is given here; in the data, active means growth inhibition above about 70%; inactive means the rest. Where a SMILES comes first, the peptide text is derived from it. The star is where a group is joined. Boc = CC(C)(C)OC(=O)*; tBu = CC(C)(C)*

What was measured:
[1] = NCI Yeast Anticancer Drug Screen. Data for the rad50 strain (AID 155);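 further: 0% = growth of vehicle-only cultures of the same strain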; conditions: S. cerevisiae rad50 strain growth inhibition; at 50.0 µM; hits give high values
Summary of the method: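 Compounds were tested on a yeast strain with an engineered DNA damage repair alteration; the reported value is growth inhibition normalised to vehicle treatment.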

[2] = NCI Yeast Anticancer Drug Screen. Data for the mec2-1 strain (AID 157); conditions: S. cerevisiae mec2-1 strain, at 50.0 µM, hits give high values
Summary of the method: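 Using mec2-1 yeast: add compound, measure growth, express inhibition versus vehicle-treated cultures.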

[3] = NCI Yeast Anticancer Drug Screen. Data for the sgs1 mgt1 strain (AID 161);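 further: 0% = growth of cultures given vehicle only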; conditions: S. cerevisiae sgs1 mgt1 strain, at 50.0 µM, hits give high values
Summary of the method: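 Compounds are added to genetically altered yeast, and growth is compared with cultures given vehicle alone to give percent inhibition.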

[4] = NCI Yeast Anticancer Drug Screen. Data for the cln2 rad14 strain (AID 165);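 further: 0% = growth equal to vehicle treated cultures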; conditions: S. cerevisiae cln2 rad14 strain, at 50.0 µM, hits give high values
Summary of the method: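 Yeast strain cln2 rad14, bearing defects in cell cycle control and DNA repair, serves as the test system; values reflect growth inhibition compared with vehicle.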

[5] = NCI Yeast Anticancer Drug Screen. Data for the bub3 strain (AID 167); conditions: S. cerevisiae bub3 mutant strain, at 50.0 µM, hits give high values
Summary of the method: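 Growth of a checkpoint-deficient yeast mutant is measured after compound exposure. Values represent inhibition relative to vehicle.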

[6] = NCI Yeast Anticancer Drug Screen. Data for the mlh1 rad18 strain (AID 175); conditions: S. cerevisiae mlh1 rad18 strain growth inhibition; at 50.0 µM; hits give high values
Summary of the method: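 Steps: expose repair-defective yeast to compound; measure growth; express inhibition against vehicle-treated controls.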

SMILES	growth inhibition [1]	growth inhibition [2]	growth inhibition [3]	growth inhibition [4] [%]	growth inhibition [5] [%]	growth inhibition [6]
Cc1ccc(S(=O)(=O)N/N=C2/CC3CCC4CC2CC34)cc1 (configuration not stated)	-51%	-0.6%	-35.2%	-25	12.9	-10.1%
Cc1ccc(NC(=O)Oc2ccc(Br)cc2Br)c(Cl)c1	21.1%	17.9%	16.7%	-0.25	-6.3	41.6%
CC(C)(NC(=O)OCc1ccccc1)C(=O)OC(=O)C(C)(C)NC(=O)OCc1ccccc1	-15.9%	21.1%	5.85%	13.8	2.15	-19.4%
C1CSCCSCCCSCCSCCCSCCSCCCSCCSC1	21.2%	20.9%	45.9%	13.4	21.1	44.6%
N#C/C(=C\c1cccs1)C(N)=S	6.85%	-18.6%	-6.45%	-31.2	-9.1	1.65%
CCC1(CC)COC2(CCC(C)CC2)OC1	-6.4%	-2.95%	-5.05%	-16.1	-14.7	7.5%
CCOC(=O)Nc1ccc(NC(C)=O)cc1	2.45%	0.65%	1.3%	-62.7	-23.8	-22.6%
C#CC[N+](CC)(CC)CC	2.6%	-11.9%	-11.3%	-84	-3.3	-13.2%
CC(OC(C)(C)C)C(NC(=O)C(N)CCCCNC(=O)OC(C)(C)C)C(=O)NC(Cc1ccccc1)C(=O)O (configuration not stated) (H-Lys(Boc)-Thr(tBu)-Phe-OH; configuration not given here)	-37.3%	-11.6%	-39.4%	-14.8	-5	-15%
Cc1cc(=O)c2cc(-c3ccccc3)ccc2[nH]1	-1%	4.4%	-13.4%	0.05	-1.5	2%
CC(C)C1OC2(C)OC(=N)C1(C#N)C(C#N)(C#N)C2C (configuration not stated)	-0.75%	2.2%	-18.5%	-10.7	-17.5	-13.8%
Cc1ccc(/C=C2\N=C(N3CCCC(CO)C3)NC2=O)cc1 (configuration not stated)	18.6%	-1.55%	-18.3%	-1.15	1.3	-44%
O=C(/C(=N\Nc1ccc([N+](=O)[O-])cc1[N+](=O)[O-])c1ccccc1)c1ccccc1	-11.6%	-11.7%	-2.5%	-20.8	2.95	-1.3%
CC1=Nc2nc3ccccc3n2C(C)(C)C1	14.6%	18.8%	11.6%	-3.95	-0.2	-34.1%
CC(C)(C)C1=Cc2cc3cc(C(C)(C)C)[nH]c(=O)c3cc2S(=O)(=O)N1	-23.2%	-22.6%	-14.4%	3	5.4	-20.9%
CCc1cccc(CC)c1NC(=O)c1ccc(C)cc1	-6.25%	-30%	9.4%	7.2	-1.35	-4%
C1=CC(c2ccccc2)=C(c2ccccc2)C(c2ccccc2)C(c2ccccc2)=C1 (configuration not stated)	18.2%	1.95%	13.2%	26.9	-1.05	11.8%
O=C(NN(Cn1c(=S)sc2ccccc21)Cn1c(=S)sc2ccccc21)c1ccccc1O	86.7% (active)	74.2% (active)	89% (active)	57.6	69	76.2% (active)
O=C1C(NCCc2ccc(O)c(O)c2)=CC(=O)c2ncccc21	35.5%	34.6%	32.1%	24.1	6.3	-5.35%
CC(=O)Nc1ccc2c(c1)C(P(=O)(OC(C)C)OC(C)C)c1ccccc1-2 (configuration not stated)	6%	19.6%	18.1%	-1.4	34.4	-2.8%
CC1c2ccc3ccccc3c2C(=O)c2cccc(Cl)c21 (configuration not stated)	0.45%	31.9%	14.7%	-42.6	-5.65	-1.65%

SMILES	growth inhibition [1]	growth inhibition [2]	growth inhibition [3]	growth inhibition [4] [%]	growth inhibition [5] [%]	growth inhibition [6]
COc1ccc(C(=O)C(C(=O)CCC(=O)Nc2ccc(Cl)c(Cl)c2)c2ccc(OC)cc2)cc1 (configuration not stated)	-9.65%	1.7%	-11.3%	-8.6	18.6	-17.9%
CC(C)(C)c1ccc(C(=O)O)c(O)c1.CC(C)(C)c1ccc(C(=O)O)c(O)c1.[Cu]	24.6%	15.1%	43.4%	47.6	2.75	37.1%
NCCCCCCN	-50.6%	-6.05%	-36.6%	-46.8	-45.5	-65%
CCN1N=CSC12C(=O)N(c1ccccc1)C(=O)N2c1ccccc1 (configuration not stated)	-20.6%	-15.1%	-31.9%	0.35	-14.7	-38.6%
CC(=O)n1[nH]c(=O)n(-c2ccccc2)c1=O	-23%	-20.1%	-17.9%	10.1	-26.1	-24.5%
Cc1ccsc1/C=N/NC(N)=S	30%	-7%	32.5%	5.55	9.2	28.7%
CCOC(=O)C(Cc1c[nH]c2ccccc12)NCCN (configuration not stated)	-4.85%	4.8%	-1.45%	-9.95	-7.25	-3.8%
Cc1cccc(C(=O)c2ccc(C)cc2C)c1	17.1%	6.65%	-7.55%	6.75	-0.7	5.4%
Fc1cccc(-c2nnc(-c3ccccc3)o2)c1	34.1%	23.1%	28.9%	19.4	37.8	-1.65%
COc1ccc(/C=C/c2ccc3ccccc3[n+]2C)cc1OC	32%	4.55%	32.6%	21.3	0.7	15.9%
CC(=O)OC1CCC2(C)C(=CCC3C4CCC(=O)NC4(C)CCC32)C1 (configuration not stated)	43%	-1.8%	52.7%	-4.95	8.4	28.9%
CCOC(=O)/C(=C\n1c(=O)[nH]c(=O)[nH]c1=S)C(=O)c1ccccc1	-22.8%	-17.4%	-9.25%	7.35	-17.9	-13.2%
CCCC(O)C(C)(C)C (configuration not stated)	-35.7%	-67.5%	-51.6%	-11.2	-43.5	-42%
CN(C)c1ccc([Si](c2ccc(N(C)C)cc2)c2ccc(N(C)C)cc2)cc1	-18.5%	3.65%	-19.1%	-28.8	-1.1	23.4%
NC(=S)c1ccc(N=Cc2ccccn2)cc1	-0.25%	-0.35%	-1.7%	-12.3	3.1	-8%
Cc1ccc2c(c1-c1ccccc1)C(=O)OC2	-5.4%	-3.05%	2.15%	5.35	6.25	-3.3%
N#Cc1cccc(O)c1	-3.45%	-10.7%	-2.45%	20.1	13.7	12%
O=C1CS(=O)(=O)CN1c1ccc(Cl)c(Cl)c1	-17.4%	-3.35%	-7.65%	6	7	3.6%
COc1cccc(N2C(=O)/C(=C/c3ccc(N(CCC#N)CCC#N)cc3)N=C2c2cc([N+](=O)[O-])ccc2Cl)c1	7.9%	27.9%	40.8%	32	32.1	28.9%
Cc1ccc(N=Nc2ccc(O)c(CN(C)C)c2)cc1C	-26.4%	-29.5%	48.5%	-11	49	36.2%
O=C(O)CSCc1ccccc1Cl	1.6%	-6.05%	-9.5%	8.25	-13.1	-11.1%
